The values that follow come from PubChem BioAssay (NCI).

Compounds without any hit were thinned out: in the full panel of roughly 83,000, 20% have a hit.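 Negative percent growth values reflect cell death: -40 means 40% of the cells present at the start died, and -100 means all died.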 Unmarked numbers belong to inactive results. The source made the active and inactive calls. Rule for the calls: active = growth percent below 10; inactive = the rest.

Test systems include DU-145 prostate; K-562 leukemia; MALME-3M melanoma; MDA-MB-231 breast; RXF 393 renal; SF-268 CNS; SF-295 CNS; SF-539 CNS; UACC-257 melanoma; M14 melanoma; HCT-15 colon; HT29 colon; SNB-75 CNS; SNB-19 CNS; U251 CNS; PC-3 prostate; SK-MEL-5 melanoma; UACC-62 melanoma; LOX IMVI melanoma; SK-MEL-28 melanoma.
Experiment in all cases: NCI-60 one-dose screen, 48 h (100 = growth as untreated, 0 = no growth, -100 = all killed)
What all share (settings): 10 µM unless noted

As to `CC(Cc1cccc(C(F)(F)F)c1)NCCOC(=O)c1ccccc1` (centres undefined), the growth in the experiment on DU-145 prostate was 112%; in the experiment on K-562 leukemia, 94.4%; with MALME-3M melanoma, 104%; with MDA-MB-231 breast it was 102%; in the experiment with RXF 393 renal it was 117%; in the experiment on SF-268 CNS it was 99.5%. In addition, the growth is 98.4% with SF-295 CNS; 116% in the experiment with SF-539 CNS; 105% with UACC-257 melanoma; 106% with M14 melanoma; 105% in the experiment on HCT-15 colon; 115% with HT29 colon. Besides, the growth is 99.5% with SNB-75 CNS; 100% in the experiment with SNB-19 CNS; 104% with U251 CNS; 103% in the experiment with PC-3 prostate; 89.5% with SK-MEL-5 melanoma; 102% in the experiment with UACC-62 melanoma. Further, the growth in the experiment with LOX IMVI melanoma was 96.3%; with SK-MEL-28 melanoma, 107%.

Regarding `COc1cccc(/C=N/C(=S)NC2(C)C3CCC(C3)C2(C)C)c1O` (centres undefined), the growth is 105% with DU-145 prostate; 79.4% in the experiment with K-562 leukemia; 89.8% in the experiment with MALME-3M melanoma; 96.2% in the experiment with MDA-MB-231 breast; 99% in the experiment with RXF 393 renal; 94.7% in the experiment with SF-268 CNS. The growth was 86.1% in the experiment on SF-295 CNS; 95.3% in the experiment on SF-539 CNS; 87% in the experiment with UACC-257 melanoma; 64.8% in the experiment with M14 melanoma; 32.5% in the experiment on HCT-15 colon; 101% with HT29 colon. Further, the growth was 90.8% with SNB-75 CNS; 82.9% with SNB-19 CNS; 48.7% with U251 CNS; 65.9% with PC-3 prostate; 88.6% in the experiment with SK-MEL-5 melanoma; 94.5% with UACC-62 melanoma. Also, the growth was 70.8% in the experiment on LOX IMVI melanoma and 102% with SK-MEL-28 melanoma.

For the molecule `CCOC(=O)c1noc2c1CCc1c-2cn(Cc2ccc(OC)cc2)c1-c1cc(OC)c(OC)c(OC)c1`, the growth in the experiment with DU-145 prostate is 24.5%; with K-562 leukemia, 7.62% (active); in the experiment on MALME-3M melanoma it was 76.9%; in the experiment on MDA-MB-231 breast, -1.46% (active); with RXF 393 renal, 11.7%; in the experiment on SF-268 CNS it was 41.5%. Besides, the growth in the experiment on SF-295 CNS is 21.2%; in the experiment on SF-539 CNS, -10.4% (active); with UACC-257 melanoma, 54.3%; with M14 melanoma, 3.01% (active); with HCT-15 colon, 23.5%; with HT29 colon it was 4.06% (active). Further, the growth with SNB-75 CNS was 14%; in the experiment with SNB-19 CNS, 24.4%; in the experiment on U251 CNS, 18.4%; in the experiment with PC-3 prostate, 25.3%; with SK-MEL-5 melanoma it was 16.9%; in the experiment on UACC-62 melanoma, 22.4%. Moreover, the growth with LOX IMVI melanoma is 42.3%; with SK-MEL-28 melanoma it was 58.1%.

Consider `COc1ccc(Cn2cc(COc3ccc4c5ccnc(C)c5n(CCCc5ccccc5)c4c3)nn2)cc1`, for which the growth in the experiment on DU-145 prostate is 84.3%; in the experiment with K-562 leukemia, 63.2%; in the experiment with MALME-3M melanoma it was 81.6%; in the experiment on MDA-MB-231 breast, 65.6%; in the experiment with RXF 393 renal, 58.8%; in the experiment on SF-268 CNS, 76.6%. Besides, the growth is 92.3% with SF-295 CNS; 58.7% in the experiment with SF-539 CNS; 90.2% with UACC-257 melanoma; 83.1% in the experiment with M14 melanoma; 68.4% with HCT-15 colon; 43.5% with HT29 colon. Moreover, the growth in the experiment on SNB-75 CNS was 51%; with SNB-19 CNS it was 84.4%; with U251 CNS it was 64.9%; with PC-3 prostate, 74.8%; with SK-MEL-5 melanoma it was 79.1%; in the experiment on UACC-62 melanoma, 34.8%. The growth is 70.3% with LOX IMVI melanoma and 76.2% in the experiment with SK-MEL-28 melanoma.

`COc1cc(/C=C/C(=O)c2c(C)n([O-])c3cc(C)c(C)cc3[n+]2=O)cc(OC)c1OC`: the growth in the experiment on DU-145 prostate is 50.5%; in the experiment with K-562 leukemia, 21.7%; in the experiment on MALME-3M melanoma, 86%; in the experiment with MDA-MB-231 breast it was 67.8%; in the experiment on RXF 393 renal, 54.2%; with SF-268 CNS, 79.9%. For the same molecule, the growth was 71.7% with SF-295 CNS; 80.2% in the experiment with SF-539 CNS; 100% in the experiment with UACC-257 melanoma; 48.7% with M14 melanoma; 51.7% in the experiment on HCT-15 colon; 70.6% with HT29 colon. Also, the growth is 50.5% in the experiment on SNB-75 CNS; 60.5% with SNB-19 CNS; 45.8% in the experiment on U251 CNS; 59.6% with PC-3 prostate; 59% in the experiment on SK-MEL-5 melanoma; 64% in the experiment on UACC-62 melanoma. Moreover, the growth with LOX IMVI melanoma is 51.7%; with SK-MEL-28 melanoma it was 72.9%.

On to `C=CCn1c(SCC(=O)Nc2ccc(/C(C)=N\O)cc2)nnc1-c1cc(-c2ccc(OC)cc2)nc2ccccc12`, for which the growth is 60.6% with DU-145 prostate; 19.1% with K-562 leukemia; 66.4% with MALME-3M melanoma; 33.7% in the experiment with MDA-MB-231 breast; 42.2% with RXF 393 renal; 51.5% with SF-268 CNS. The growth is 19.8% in the experiment with SF-295 CNS; 20.2% with SF-539 CNS; 44.1% in the experiment with UACC-257 melanoma; 36.3% with M14 melanoma; 36.3% in the experiment with HCT-15 colon; 42% in the experiment with HT29 colon. In addition, the growth with SNB-75 CNS was 57.4%; in the experiment on SNB-19 CNS, 44.5%; in the experiment on U251 CNS, 29.8%; in the experiment on PC-3 prostate, 29.9%; in the experiment with SK-MEL-5 melanoma it was 36.4%; with UACC-62 melanoma, 37.7%. In addition, the growth in the experiment with LOX IMVI melanoma was -65.4% (active); in the experiment on SK-MEL-28 melanoma it was 61.7%.

For `Nc1ncc(-c2ccc3ncnc(Nc4cncc(Cl)c4)c3c2)cn1`, the growth in the experiment with DU-145 prostate is 49.7%; with K-562 leukemia, 82.9%; with MALME-3M melanoma, 38.7%; in the experiment on MDA-MB-231 breast, 66.5%; in the experiment on RXF 393 renal, 60.3%; in the experiment with SF-268 CNS, 68.2%. Moreover, the growth in the experiment with SF-295 CNS was 77.2%; in the experiment with SF-539 CNS, 78.1%; in the experiment with UACC-257 melanoma, 82.9%; with M14 melanoma, 77.9%; in the experiment with HCT-15 colon, 73.2%; with HT29 colon, 68.6%. The growth in the experiment with SNB-75 CNS is 31.4%; with SNB-19 CNS, 76.7%; in the experiment with U251 CNS, 73.3%; in the experiment on PC-3 prostate, 48.8%; in the experiment with UACC-62 melanoma, 56.9%; in the experiment with LOX IMVI melanoma it was 61.5%. Besides, the growth with SK-MEL-28 melanoma was 69.5%.
